Measured values published in ChEMBL document CHEMBL1961873, “Compounds: GSK PKIS; Assays: Nanosyn kinase panel” (2012).

What was measured:
[1] = target: T1, Inhibitor of nuclear factor kappa-B kinase subunit epsilon (Homo sapiens) (UniProt Q14164); details: at 1 µM;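 also: reported values are averaged percent inhibition figures against human IKKε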
T1 sequence (whole entry): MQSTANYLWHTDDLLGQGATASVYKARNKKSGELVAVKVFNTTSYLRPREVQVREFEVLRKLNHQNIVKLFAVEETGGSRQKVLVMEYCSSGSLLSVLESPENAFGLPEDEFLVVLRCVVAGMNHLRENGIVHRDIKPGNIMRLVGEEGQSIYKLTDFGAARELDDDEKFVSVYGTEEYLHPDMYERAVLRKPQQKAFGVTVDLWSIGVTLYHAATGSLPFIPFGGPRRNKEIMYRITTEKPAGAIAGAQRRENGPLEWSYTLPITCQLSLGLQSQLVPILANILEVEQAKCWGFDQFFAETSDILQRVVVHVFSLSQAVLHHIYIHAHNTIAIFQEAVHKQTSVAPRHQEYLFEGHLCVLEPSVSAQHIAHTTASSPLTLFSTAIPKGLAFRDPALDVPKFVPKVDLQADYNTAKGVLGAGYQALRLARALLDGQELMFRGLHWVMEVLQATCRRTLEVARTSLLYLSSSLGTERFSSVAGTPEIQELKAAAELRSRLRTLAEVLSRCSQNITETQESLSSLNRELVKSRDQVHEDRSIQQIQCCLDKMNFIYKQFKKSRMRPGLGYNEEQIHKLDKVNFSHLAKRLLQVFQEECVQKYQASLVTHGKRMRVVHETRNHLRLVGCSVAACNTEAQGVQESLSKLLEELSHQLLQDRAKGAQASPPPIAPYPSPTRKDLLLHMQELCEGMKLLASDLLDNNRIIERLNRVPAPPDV

[2] = target: T2, Serine/threonine-protein kinase Nek1 (Homo sapiens) (UniProt Q96PY6); details: at 0.1 µM
T2 sequence (whole entry): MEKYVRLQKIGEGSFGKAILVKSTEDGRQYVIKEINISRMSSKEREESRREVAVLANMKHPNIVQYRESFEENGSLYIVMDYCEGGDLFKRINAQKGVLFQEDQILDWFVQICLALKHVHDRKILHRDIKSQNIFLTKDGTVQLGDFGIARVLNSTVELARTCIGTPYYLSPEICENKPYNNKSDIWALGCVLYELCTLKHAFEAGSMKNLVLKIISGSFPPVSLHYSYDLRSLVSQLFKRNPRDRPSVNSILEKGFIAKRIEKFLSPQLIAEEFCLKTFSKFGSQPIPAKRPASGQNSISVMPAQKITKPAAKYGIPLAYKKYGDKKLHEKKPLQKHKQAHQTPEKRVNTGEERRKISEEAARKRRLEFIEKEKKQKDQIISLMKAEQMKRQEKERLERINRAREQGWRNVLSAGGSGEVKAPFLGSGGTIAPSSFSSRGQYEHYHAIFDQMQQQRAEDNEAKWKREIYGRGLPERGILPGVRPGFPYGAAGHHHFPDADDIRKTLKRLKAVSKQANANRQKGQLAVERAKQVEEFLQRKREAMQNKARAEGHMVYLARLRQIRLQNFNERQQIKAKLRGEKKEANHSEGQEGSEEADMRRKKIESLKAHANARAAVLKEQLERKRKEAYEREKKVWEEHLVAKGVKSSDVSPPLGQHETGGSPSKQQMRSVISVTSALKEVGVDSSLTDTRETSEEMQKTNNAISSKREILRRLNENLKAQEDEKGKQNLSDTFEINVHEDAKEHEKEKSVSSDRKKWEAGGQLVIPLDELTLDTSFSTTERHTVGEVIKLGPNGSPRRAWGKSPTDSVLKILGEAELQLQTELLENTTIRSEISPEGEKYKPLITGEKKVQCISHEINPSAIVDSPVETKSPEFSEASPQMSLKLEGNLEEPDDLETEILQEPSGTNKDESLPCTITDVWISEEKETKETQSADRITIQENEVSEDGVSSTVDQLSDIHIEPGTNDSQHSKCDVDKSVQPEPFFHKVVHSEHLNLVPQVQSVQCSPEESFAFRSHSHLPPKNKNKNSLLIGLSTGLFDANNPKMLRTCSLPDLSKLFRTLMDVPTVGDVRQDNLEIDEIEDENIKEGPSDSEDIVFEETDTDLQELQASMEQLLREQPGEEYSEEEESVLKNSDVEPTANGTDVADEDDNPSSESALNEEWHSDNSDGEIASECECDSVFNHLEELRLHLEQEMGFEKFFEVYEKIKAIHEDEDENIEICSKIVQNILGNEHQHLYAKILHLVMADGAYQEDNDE

[3] = target: T2, Serine/threonine-protein kinase Nek1 (Homo sapiens); details: at 1 µM
[4] = target: T3, Serine/threonine-protein kinase Nek2 (Homo sapiens) (UniProt P51955); details: at 0.1 µM
T3 sequence (whole entry): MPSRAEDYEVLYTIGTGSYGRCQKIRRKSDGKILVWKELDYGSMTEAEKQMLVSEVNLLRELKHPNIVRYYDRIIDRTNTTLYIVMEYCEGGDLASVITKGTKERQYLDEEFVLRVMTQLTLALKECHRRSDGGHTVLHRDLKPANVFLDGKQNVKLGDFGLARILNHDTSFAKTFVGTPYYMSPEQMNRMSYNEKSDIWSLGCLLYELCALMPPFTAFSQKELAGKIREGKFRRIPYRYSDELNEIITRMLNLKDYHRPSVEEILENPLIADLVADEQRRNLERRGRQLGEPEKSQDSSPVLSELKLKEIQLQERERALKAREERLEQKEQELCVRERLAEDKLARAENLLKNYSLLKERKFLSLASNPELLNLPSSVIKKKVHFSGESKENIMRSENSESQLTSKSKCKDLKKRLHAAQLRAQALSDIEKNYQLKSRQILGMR

[5] = target: T3, Serine/threonine-protein kinase Nek2 (Homo sapiens); details: at 1 µM
[6] = target: Serine/threonine-protein kinase Nek6 (Homo sapiens) (UniProt Q9HC98); details: at 0.1 µM
[7] = target: Serine/threonine-protein kinase Nek6 (Homo sapiens) (UniProt Q9HC98); details: at 1 µM
[8] = target: Serine/threonine-protein kinase Nek7 (Homo sapiens) (UniProt Q8TDX7); details: at 0.1 µM
[9] = target: Serine/threonine-protein kinase Nek7 (Homo sapiens) (UniProt Q8TDX7); details: at 1 µM
[10] = target: T4, Serine/threonine-protein kinase Nek9 (Homo sapiens) (UniProt Q8TD19); details: at 0.1 µM
T4 sequence (whole entry): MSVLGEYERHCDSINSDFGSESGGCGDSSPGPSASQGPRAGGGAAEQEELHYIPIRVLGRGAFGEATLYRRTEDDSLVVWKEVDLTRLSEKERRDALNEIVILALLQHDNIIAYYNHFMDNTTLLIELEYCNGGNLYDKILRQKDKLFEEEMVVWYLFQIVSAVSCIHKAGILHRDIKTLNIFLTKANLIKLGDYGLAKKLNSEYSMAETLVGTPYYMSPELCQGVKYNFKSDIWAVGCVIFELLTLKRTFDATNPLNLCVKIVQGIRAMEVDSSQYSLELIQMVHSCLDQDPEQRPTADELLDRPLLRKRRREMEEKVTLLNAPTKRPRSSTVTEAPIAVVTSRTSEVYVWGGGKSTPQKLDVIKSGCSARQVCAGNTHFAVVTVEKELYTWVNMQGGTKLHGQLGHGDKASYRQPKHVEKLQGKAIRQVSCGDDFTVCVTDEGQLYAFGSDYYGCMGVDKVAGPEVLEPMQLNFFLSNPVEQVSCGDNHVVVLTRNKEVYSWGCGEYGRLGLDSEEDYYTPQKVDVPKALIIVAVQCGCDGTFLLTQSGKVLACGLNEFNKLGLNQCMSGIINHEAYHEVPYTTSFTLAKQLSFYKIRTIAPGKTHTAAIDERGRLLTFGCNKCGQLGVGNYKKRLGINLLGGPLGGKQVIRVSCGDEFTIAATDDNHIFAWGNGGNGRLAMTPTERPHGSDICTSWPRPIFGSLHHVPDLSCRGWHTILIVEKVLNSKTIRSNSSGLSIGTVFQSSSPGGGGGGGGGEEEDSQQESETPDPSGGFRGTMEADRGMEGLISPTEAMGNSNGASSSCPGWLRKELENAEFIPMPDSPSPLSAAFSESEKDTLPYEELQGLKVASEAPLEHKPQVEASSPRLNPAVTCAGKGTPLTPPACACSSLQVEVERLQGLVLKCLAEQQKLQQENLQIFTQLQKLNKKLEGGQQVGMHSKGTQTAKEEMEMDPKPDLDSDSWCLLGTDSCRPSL

[11] = target: T4, Serine/threonine-protein kinase Nek9 (Homo sapiens); details: at 1 µM
[12] = target: Serine/threonine-protein kinase PLK1 (Homo sapiens) (UniProt P53350); details: at 0.1 µM
[13] = target: Serine/threonine-protein kinase PLK1 (Homo sapiens) (UniProt P53350); details: at 1 µM
[14] = target: T5, Dual specificity protein kinase TTK (Homo sapiens) (UniProt P33981); details: at 0.1 µM
T5 sequence (whole entry): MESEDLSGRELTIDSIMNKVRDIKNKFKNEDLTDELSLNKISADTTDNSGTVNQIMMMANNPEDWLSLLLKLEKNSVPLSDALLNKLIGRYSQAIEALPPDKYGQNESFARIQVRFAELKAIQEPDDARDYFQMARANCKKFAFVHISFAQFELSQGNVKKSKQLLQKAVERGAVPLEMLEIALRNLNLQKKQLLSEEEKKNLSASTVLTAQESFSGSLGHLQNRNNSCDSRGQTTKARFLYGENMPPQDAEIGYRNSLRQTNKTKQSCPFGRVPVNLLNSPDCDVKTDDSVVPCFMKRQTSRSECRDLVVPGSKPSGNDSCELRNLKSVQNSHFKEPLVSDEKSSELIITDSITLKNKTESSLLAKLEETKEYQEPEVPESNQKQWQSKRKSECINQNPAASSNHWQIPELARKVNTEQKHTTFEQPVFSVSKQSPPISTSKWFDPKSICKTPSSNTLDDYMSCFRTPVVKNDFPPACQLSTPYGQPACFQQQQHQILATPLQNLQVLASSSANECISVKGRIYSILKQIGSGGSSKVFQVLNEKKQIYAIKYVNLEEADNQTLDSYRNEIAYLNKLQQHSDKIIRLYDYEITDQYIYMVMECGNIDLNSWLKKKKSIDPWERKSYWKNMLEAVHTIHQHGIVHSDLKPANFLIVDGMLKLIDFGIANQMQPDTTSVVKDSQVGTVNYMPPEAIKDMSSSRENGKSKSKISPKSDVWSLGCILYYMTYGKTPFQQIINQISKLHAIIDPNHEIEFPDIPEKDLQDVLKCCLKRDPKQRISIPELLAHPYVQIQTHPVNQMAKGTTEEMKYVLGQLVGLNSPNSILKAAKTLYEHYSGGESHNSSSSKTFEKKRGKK

[15] = system: T6, Receptor-type tyrosine-protein kinase FLT3 (Homo sapiens), P36888 [D835Y]; details: at 1 µM
T6 sequence (whole entry): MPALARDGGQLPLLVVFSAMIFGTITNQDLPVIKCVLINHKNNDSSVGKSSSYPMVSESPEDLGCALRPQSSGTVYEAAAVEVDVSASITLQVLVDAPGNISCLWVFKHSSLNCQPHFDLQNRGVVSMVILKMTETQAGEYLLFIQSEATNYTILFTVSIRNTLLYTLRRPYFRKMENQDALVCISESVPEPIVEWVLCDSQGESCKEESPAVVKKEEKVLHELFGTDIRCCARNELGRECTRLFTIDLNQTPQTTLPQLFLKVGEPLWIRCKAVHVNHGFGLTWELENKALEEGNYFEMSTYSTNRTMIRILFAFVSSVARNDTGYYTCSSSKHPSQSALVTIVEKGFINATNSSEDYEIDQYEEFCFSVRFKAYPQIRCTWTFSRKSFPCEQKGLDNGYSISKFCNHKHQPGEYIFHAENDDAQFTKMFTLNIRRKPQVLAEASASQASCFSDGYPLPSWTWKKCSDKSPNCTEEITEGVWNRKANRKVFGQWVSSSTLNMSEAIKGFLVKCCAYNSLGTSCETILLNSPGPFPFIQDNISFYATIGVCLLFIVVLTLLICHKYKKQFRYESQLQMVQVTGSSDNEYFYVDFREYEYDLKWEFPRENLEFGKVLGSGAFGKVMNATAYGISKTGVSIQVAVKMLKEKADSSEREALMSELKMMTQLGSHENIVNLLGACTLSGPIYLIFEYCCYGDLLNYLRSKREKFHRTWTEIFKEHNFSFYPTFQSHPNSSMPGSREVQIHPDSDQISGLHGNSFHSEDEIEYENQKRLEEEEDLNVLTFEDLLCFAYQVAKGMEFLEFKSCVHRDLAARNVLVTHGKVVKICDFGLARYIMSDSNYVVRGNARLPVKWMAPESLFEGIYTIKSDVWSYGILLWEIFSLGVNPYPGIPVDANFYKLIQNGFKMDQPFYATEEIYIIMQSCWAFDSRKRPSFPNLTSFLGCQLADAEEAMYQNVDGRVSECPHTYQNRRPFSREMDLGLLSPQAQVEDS

[16] = target: Vascular endothelial growth factor receptor 3 (Homo sapiens) (UniProt P35916); details: at 0.1 µM
[17] = target: Vascular endothelial growth factor receptor 3 (Homo sapiens) (UniProt P35916); details: at 1 µM
[18] = target: Macrophage colony-stimulating factor 1 receptor (Homo sapiens) (UniProt P07333); details: at 0.1 µM
[19] = target: Macrophage colony-stimulating factor 1 receptor (Homo sapiens) (UniProt P07333); details: at 1 µM
[20] = target: Tyrosine-protein kinase Fyn (Homo sapiens) (UniProt P06241); details: at 0.1 µM
Chain of Tyrosine-protein kinase Fyn (Homo sapiens) (P06241 2-537 limits assumed): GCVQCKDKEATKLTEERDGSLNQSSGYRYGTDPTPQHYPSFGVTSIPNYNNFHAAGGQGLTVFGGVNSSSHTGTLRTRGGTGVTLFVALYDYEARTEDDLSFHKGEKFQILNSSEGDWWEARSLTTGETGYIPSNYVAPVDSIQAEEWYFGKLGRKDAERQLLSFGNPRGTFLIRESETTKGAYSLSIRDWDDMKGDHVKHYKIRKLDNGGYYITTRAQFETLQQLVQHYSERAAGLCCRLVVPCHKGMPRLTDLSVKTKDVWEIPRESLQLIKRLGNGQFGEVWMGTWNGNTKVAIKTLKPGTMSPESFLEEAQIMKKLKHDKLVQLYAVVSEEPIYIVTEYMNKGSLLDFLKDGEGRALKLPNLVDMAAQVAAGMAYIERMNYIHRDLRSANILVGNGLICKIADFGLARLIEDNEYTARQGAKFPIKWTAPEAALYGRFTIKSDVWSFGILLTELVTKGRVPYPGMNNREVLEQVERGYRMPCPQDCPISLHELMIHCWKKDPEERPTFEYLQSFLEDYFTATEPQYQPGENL

Chain of Serine/threonine-protein kinase PLK1 (Homo sapiens) (P53350 whole entry): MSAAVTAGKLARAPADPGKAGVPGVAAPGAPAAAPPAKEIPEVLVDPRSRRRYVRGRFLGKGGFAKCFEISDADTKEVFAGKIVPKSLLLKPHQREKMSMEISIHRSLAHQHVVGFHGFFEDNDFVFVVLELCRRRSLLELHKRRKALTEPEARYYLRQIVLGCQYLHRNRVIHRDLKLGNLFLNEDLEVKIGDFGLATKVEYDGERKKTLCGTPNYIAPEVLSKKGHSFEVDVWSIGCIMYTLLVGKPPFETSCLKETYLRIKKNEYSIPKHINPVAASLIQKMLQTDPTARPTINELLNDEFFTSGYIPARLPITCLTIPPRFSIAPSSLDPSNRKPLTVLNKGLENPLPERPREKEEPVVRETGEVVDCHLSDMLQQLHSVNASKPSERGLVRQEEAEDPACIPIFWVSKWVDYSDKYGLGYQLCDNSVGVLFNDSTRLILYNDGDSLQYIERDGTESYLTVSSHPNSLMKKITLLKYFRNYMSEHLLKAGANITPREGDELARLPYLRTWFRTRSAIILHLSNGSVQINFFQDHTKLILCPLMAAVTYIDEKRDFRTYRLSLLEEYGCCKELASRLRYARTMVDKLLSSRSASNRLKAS
Chain of Serine/threonine-protein kinase Nek6 (Homo sapiens) (Q9HC98 whole entry): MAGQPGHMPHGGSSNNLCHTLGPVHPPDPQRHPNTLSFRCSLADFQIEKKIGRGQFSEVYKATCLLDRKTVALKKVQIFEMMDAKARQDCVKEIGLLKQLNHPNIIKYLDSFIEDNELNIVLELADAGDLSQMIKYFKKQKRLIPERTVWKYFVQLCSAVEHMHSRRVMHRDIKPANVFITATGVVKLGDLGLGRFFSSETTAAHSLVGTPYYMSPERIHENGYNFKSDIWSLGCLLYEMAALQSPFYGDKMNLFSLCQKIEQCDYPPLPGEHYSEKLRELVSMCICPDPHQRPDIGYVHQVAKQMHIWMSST
Chain of Vascular endothelial growth factor receptor 3 (Homo sapiens) (P35916 whole entry): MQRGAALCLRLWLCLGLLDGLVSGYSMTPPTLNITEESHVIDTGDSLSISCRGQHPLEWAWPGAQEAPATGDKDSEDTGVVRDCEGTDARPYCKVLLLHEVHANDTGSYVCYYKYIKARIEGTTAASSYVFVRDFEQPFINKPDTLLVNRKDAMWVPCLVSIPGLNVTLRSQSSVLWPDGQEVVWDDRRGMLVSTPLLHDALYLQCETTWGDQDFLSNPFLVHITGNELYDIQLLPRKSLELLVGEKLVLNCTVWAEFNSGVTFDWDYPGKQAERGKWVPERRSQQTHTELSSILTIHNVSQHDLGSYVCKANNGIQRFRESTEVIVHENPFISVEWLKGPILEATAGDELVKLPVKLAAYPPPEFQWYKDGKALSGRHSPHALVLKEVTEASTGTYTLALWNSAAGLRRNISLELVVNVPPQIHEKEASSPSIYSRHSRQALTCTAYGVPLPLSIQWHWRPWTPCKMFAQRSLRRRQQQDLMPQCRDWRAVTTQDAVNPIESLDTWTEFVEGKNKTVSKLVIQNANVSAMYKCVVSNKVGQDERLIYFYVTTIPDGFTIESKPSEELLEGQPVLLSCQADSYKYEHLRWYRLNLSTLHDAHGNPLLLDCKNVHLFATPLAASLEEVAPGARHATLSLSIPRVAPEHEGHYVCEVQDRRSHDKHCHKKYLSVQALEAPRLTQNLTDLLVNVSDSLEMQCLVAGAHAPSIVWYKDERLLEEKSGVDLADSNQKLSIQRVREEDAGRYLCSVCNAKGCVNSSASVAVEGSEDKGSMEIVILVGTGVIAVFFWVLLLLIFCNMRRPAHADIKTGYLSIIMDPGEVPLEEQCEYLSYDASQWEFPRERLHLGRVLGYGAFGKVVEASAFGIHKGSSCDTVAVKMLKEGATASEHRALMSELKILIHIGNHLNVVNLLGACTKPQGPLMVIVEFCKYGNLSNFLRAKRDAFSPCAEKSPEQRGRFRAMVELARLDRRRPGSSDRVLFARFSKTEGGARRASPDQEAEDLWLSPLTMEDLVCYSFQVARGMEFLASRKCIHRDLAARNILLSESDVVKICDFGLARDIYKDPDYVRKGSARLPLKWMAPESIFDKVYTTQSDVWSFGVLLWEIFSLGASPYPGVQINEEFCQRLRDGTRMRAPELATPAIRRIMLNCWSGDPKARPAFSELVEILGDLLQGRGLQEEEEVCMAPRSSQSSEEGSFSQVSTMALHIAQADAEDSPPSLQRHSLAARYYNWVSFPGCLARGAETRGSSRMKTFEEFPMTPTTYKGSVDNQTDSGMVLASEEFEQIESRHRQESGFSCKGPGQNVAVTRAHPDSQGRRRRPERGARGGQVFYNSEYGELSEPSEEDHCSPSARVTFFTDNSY
Chain of Macrophage colony-stimulating factor 1 receptor (Homo sapiens) (P07333 whole entry): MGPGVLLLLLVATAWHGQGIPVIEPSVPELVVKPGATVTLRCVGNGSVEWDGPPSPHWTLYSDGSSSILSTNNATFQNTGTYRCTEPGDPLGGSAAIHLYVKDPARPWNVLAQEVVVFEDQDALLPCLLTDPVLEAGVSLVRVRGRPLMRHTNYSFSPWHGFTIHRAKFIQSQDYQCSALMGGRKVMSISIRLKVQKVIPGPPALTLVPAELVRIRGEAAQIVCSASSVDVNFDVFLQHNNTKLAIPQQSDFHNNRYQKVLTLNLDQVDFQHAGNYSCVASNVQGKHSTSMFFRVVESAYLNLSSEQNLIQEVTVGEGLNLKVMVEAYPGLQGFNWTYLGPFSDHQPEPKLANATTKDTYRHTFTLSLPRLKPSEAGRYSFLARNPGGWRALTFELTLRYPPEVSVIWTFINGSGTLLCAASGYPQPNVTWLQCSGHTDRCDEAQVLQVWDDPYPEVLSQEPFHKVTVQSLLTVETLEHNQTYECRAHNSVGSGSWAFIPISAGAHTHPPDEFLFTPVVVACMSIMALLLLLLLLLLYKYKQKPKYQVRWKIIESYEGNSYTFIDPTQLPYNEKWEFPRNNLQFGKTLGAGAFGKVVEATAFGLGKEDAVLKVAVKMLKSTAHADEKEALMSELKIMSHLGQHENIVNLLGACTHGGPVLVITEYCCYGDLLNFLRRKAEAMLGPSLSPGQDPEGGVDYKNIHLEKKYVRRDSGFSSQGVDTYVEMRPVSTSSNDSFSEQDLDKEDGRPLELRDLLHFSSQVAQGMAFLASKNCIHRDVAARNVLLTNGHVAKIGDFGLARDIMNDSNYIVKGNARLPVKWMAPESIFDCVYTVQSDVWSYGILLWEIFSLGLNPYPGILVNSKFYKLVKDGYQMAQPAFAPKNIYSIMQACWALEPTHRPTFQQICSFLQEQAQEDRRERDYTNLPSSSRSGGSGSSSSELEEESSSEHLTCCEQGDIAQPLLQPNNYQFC
Chain of Serine/threonine-protein kinase Nek7 (Homo sapiens) (Q8TDX7 whole entry, looked up): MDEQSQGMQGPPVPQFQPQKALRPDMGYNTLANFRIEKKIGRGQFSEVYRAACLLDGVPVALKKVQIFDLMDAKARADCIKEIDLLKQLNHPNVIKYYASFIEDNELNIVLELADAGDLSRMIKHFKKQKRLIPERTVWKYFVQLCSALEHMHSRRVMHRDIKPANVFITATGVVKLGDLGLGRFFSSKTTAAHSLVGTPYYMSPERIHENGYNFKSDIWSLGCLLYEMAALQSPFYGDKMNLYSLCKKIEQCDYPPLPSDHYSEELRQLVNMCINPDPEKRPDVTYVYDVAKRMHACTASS

Row | Compound | inhibition [1] [%] | inhibition [2] [%] | inhibition [3] [%] | inhibition [4] [%] | inhibition [5] [%] | inhibition [6] [%] | inhibition [7] [%] | inhibition [8] [%] | inhibition [9] [%] | inhibition [10] [%] | inhibition [11] [%] | inhibition [12] [%] | inhibition [13] [%] | inhibition [14] [%] | inhibition [15] [%] | inhibition [16] [%] | inhibition [17] [%] | inhibition [18] [%] | inhibition [19] [%] | inhibition [20] [%]
1 | COc1cc(Nc2ncc(-c3ccccc3)o2)cc(OC)c1 | 10.9 | 1.83 | 4.11 | 5.36 | 5.95 | 3.13 | 1.56 | 3.14 | 5.01 | 10.4 | 7.35 | 4.62 | 2.5 | 10 | 36.7 | 1.25 | 9.4 | 14.5 | 56.3 | 2.7
2 | CS(=O)(=O)CCNCc1ccc(-c2ccc3ncnc(Nc4ccc(OCc5ccccc5)cc4)c3c2)o1 | 4.6 | 2.22 | 2.22 | 4.68 | 3.32 | 2.28 | 3.11 | 2.47 | 3.65 | 5.77 | 15.5 | 3.64 | 3.52 | 5.7 | -0.67 | -0.25 | 4.64 | 1.81 | 6.19 | 1.87
3 | CN(c1ccc(NC(=O)NCCN2CCOCC2)cc1)c1ccnc(Nc2ccc(CS(C)(=O)=O)cc2)n1 | 95.2 | 2.09 | 4.64 | 2.52 | 1.94 | 3.82 | 3.91 | 3.06 | 3.17 | 5.2 | 4.91 | 0.46 | 1.42 | 6.2 | 19.9 | 4.1 | 20.6 | 79.7 | 97 | 0.52
